Test results taken from PubChem BioAssay AID1159580 (chemical genetic matrix, 2015).
Where “and” joins values, the source holds several entries; their conditions need not be identical. Equal values may be shown once. In all, about 5,500 compounds went through this assay and about 2,000 (36%) were called active. About 18% were inconclusive and are not listed. Cut-off read from the data, not from the text of the source: active = normalized growth mostly below about 0.91 (no sharp cut-off); inconclusive = no clear call, values can overlap the other calls; inactive = mostly above about 0.92. The list shows a part of the results.

Experiment: chemical genetic growth profiling, strain panel (AID 1159580);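 note: tested at 20 µM; growth read once vehicle control cultures reached saturation at 30 °C; 1 = growth at the plate median or of vehicle wells; lower values mean less growth of the strain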
Conditions: S. cerevisiae deletion strains, growth OD

Measured: normalized growth

O=C1N=C(O)CN1/N=C\c1ccc(-c2ccc([N+](=O)[O-])cc2)o1
inactive: locus YAL013W, strain DEP1, stronger effect = lower value 1.01 and 0.985 | locus YAL021C, strain ccr4, stronger effect = lower value 0.948 | locus YAL026C, strain drs2, stronger effect = lower value 0.981 | locus YAL030W, strain snc1, stronger effect = lower value 0.986 | locus YAL040C, strain CLN3, stronger effect = lower value 1.03 | locus YBL061C, strain skt5, stronger effect = lower value 1 | locus YBR009C, strain hhf1, stronger effect = lower value 1 | locus YBR021W, strain FUR4, stronger effect = lower value 1.03 | locus YBR023C, strain chs3, stronger effect = lower value 0.998 | locus YBR171W, strain sec66, stronger effect = lower value 0.98 | locus YBR229C, strain ROT2, stronger effect = lower value 1.01 | locus YBR231C, strain swc5, stronger effect = lower value 0.971 | locus YBR279W, strain paf1, stronger effect = lower value 0.974 | locus YCL011C, strain gbp2, stronger effect = lower value 0.989 | locus YCL016C, strain dcc1, stronger effect = lower value 0.985 | locus YCL029C, strain bik1, stronger effect = lower value 1.04 | locus YCL061C, strain MRC1 (second series), stronger effect = lower value 1.01 | locus YCL061C, strain MRC1, stronger effect = lower value 0.987 | locus YCL069W, strain vba3, stronger effect = lower value 0.974 | locus YCR088W, strain abp1, stronger effect = lower value 0.973 | locus YDL005C, strain med2, stronger effect = lower value 0.973 | locus YDL035C, strain GPR1, stronger effect = lower value 1.03 | locus YDL040C, strain nat1, stronger effect = lower value 0.978 | locus YDL074C, strain BRE1, stronger effect = lower value 1.04 | locus YDL101C, strain DUN1, stronger effect = lower value 1.01 | locus YDL134C, strain PPH21, stronger effect = lower value 1.02 | locus YDL185W, strain tfp1, stronger effect = lower value 1.04 | locus YDL192W, strain arf1, stronger effect = lower value 1.03 | locus YDR001C, strain nth1, stronger effect = lower value 0.977 | locus YDR069C, strain doa4, stronger effect = lower value 0.987 | locus YDR101C, strain arx1, stronger effect = lower value 1.02 | locus YDR137W, strain rgp1, stronger effect = lower value 0.918 | locus YDR150W, strain NUM1, stronger effect = lower value 1.03 and 1 | locus YDR159W, strain sac3, stronger effect = lower value 0.966 | locus YDR162C, strain NBP2, stronger effect = lower value 1.02 | locus YDR195W, strain ref2 0.988 | locus YDR297W, strain sur2, stronger effect = lower value 0.984 | locus YDR318W, strain mcm21, stronger effect = lower value 1.02 | locus YDR334W, strain swr1, stronger effect = lower value 0.949 | locus YDR335W, strain msn5, stronger effect = lower value 0.985 | locus YDR363W, strain ESC2, stronger effect = lower value 0.996 | locus YDR388W, stronger effect = lower value 1.03 | locus YDR392W, strain spt3, stronger effect = lower value 0.942 | locus YDR502C, strain sam2, stronger effect = lower value 1.01 | locus YEL003W, strain gim4, stronger effect = lower value 0.986 | locus YEL037C, strain rad23, stronger effect = lower value 0.974 | locus YEL061C, strain CIN8 (second series), stronger effect = lower value 0.97 | locus YEL061C, strain CIN8, stronger effect = lower value 1.02 | locus YER002W, strain NOP16, stronger effect = lower value 1 | locus YER015W, strain faa2, stronger effect = lower value 0.968 | locus YER016W, strain bim1, stronger effect = lower value 0.99 | locus YER110C, stronger effect = lower value 1.03 | locus YER111C, strain swi4, stronger effect = lower value 0.968 | locus YER155C, strain BEM2 (second series), stronger effect = lower value 0.955 | locus YER155C, strain BEM2, stronger effect = lower value 1.01 | locus YER167W, strain BCK2, stronger effect = lower value 1.03 | locus YFR010W, strain ubp6, stronger effect = lower value 0.984 | locus YGL078C, strain dbp3, stronger effect = lower value 1.04 | locus YGL086W, strain mad1, stronger effect = lower value 1.02 | locus YGL167C, strain pmr1, stronger effect = lower value 0.994 | locus YGL173C, strain kem1, stronger effect = lower value 0.99 | locus YGL227W, strain vid30, stronger effect = lower value 0.986 | locus YGL240W, strain doc1, stronger effect = lower value 0.977 | locus YGL248W, strain PDE1, stronger effect = lower value 1.02 | locus YGL253W, strain hxk2, stronger effect = lower value 0.987 | locus YGR078C, strain PAC10, stronger effect = lower value 1.02 and 1.01 | locus YGR135W, strain pre9, stronger effect = lower value 1.02 | locus YGR229C, strain SMI1, stronger effect = lower value 0.997 | locus YGR252W, strain gcn5, stronger effect = lower value 0.983 | locus YHR013C, strain ard1, stronger effect = lower value 0.992 | locus YHR027C, strain rpn1, stronger effect = lower value 0.992 | locus YHR030C, strain SLT2, stronger effect = lower value 1.02 and 1.01 | locus YHR079C, strain IRE1 (second series), stronger effect = lower value 1.02 | locus YHR079C, strain IRE1, stronger effect = lower value 1.02 | locus YHR094C, strain hxt1, stronger effect = lower value 1.03 | locus YHR129C, strain ARP1, stronger effect = lower value 1.02 | locus YHR142W, strain chs7, stronger effect = lower value 0.986 | locus YHR200W, strain rpn10, stronger effect = lower value 1.02 | locus YIL066C, strain RNR3, stronger effect = lower value 1.02 | locus YIL073C, strain SPO22, stronger effect = lower value 1.06 | locus YIL125W, strain kgd1, stronger effect = lower value 1.03 | locus YIR030C, strain dcg1, stronger effect = lower value 1.03 | locus YJL092W, strain hpr5, stronger effect = lower value 0.979 | locus YJL095W, strain BCK1 (second series), stronger effect = lower value 0.993 | locus YJL095W, strain BCK1, stronger effect = lower value 1.03 and 1.01 | locus YJL115W, strain asf1, stronger effect = lower value 0.976 | locus YJL129C, strain trk1, stronger effect = lower value 0.912 | locus YJL134W, strain LCB3, stronger effect = lower value 1.01 | locus YJL154C, strain vps35, stronger effect = lower value 0.968 | locus YJL164C, strain tpk1, stronger effect = lower value 1.01 | locus YJL166W, strain qcr8, stronger effect = lower value 0.978 | locus YJL168C, strain set2, stronger effect = lower value 1.02 | locus YJL187C, strain SWE1 (second series), stronger effect = lower value 1.02 | locus YJL187C, strain SWE1, stronger effect = lower value 0.986 | locus YJR043C, strain POL32, stronger effect = lower value 1.04 | locus YJR066W, strain TOR1, stronger effect = lower value 0.944
